Data on 107 compounds can be found in ChEMBL document CHEMBL4513216, “Probing the Open Global Health Chemical Diversity Library for Multistage-Active Starting Points for Next-Generation Antimalarials” (ACS Infect Dis, 2020).

Structures are written as SMILES. Out of some 65,000 compounds screened, about 2,100 (3.2%) showed an effect of 50% or more. The median lay at about -52%. The sample holds strong results, similar compounds and a random draw of the others, so the mix is not that of the screen.

This assay relates to Plasmodium falciparum. Nature of the assay: Screen against P. falciparum Asexual Blood Stage (ABS), at 5uM. It counts as functional, Dd2. The conditions noted are these: tested at 5 uM.
Consider `COc1ccccc1N1CCC(CNCc2c(C)nn(C)c2OC)C1` (configuration not stated), for which the INHIBITION was 53.5%.
For `Cc1cc(C)n(CC2CCCCN2CC(=O)Nc2c(C)n[nH]c2C)n1` (configuration not stated), the INHIBITION is -116%.
As for `CC(=O)N1CCC(c2nc3ccc(-c4cccc(F)c4)cn3n2)CC1`, the INHIBITION turned out to be -83.5%.
The figure for `C[C@@H](O)CNC(=O)c1nc(CC(=O)Nc2ccccc2)no1` is -40.2%.
The figure for `NCC1Cc2cc(-c3cncc(C(=O)N4CCCCC4)n3)cc(F)c2O1` (configuration not stated) is 51.3%; for `CN(C)CCNC(=O)c1nc2c(s1)CCCN2C(=O)C1CC1` it is 25.4%; for `Cc1cc(NC(=O)NCc2cccnc2OC2CCCC2)n(C)n1` it is -37%.
The figure for `O=C(CCC(F)(F)F)N1CCCC2(CCC(=O)N(CC3CC3)C2)C1` (configuration not stated) is -7.69%.
Turning to `CN(C)C(=O)C1CCCN(C(=O)c2ccccc2-n2cc(CN)cn2)C1` (configuration not stated), the INHIBITION is given as 25.8%.
The figure for `COc1cc(-c2cc(NC3CCCC3)nc3[nH]ccc23)nc(N)n1` is 62.5%; for `N#Cc1cccc(CNCCC(=O)N2CCc3sccc3C2)c1` it is 21.5%.
The figure for `Cc1ccc(CNCC2CCN(CCO)CC2)cc1` is 13%; for `Cc1cccc(C(=O)N2CCC[C@]3(C[C@@H](OCC4CC4)CO3)C2)n1` it is -156%; for `CC1CN(Cc2cccnc2)CCN1c1ccc2nncn2n1` (configuration not stated) it is 10.1%.
The figure for `Cc1cc(C(=O)N[C@H]2CN(CCO)C[C@@H]2C2CC2)sc1C` is 60.8%.
Consider `Cc1cc(Cl)cc(C)c1CNC1CCN(CC(=O)N(C)C)CC1`, for which the INHIBITION came to 54.4%.
The figure for `CC(=O)N1CCN(C(=O)c2cc(C(C)C)no2)[C@H]2CS(=O)(=O)C[C@H]21` is -67%; for `CNC(=O)c1cccc(CNC(C)c2cc(C)ccc2OC(F)F)c1` (configuration not stated) it is 60.1%; for `Nc1nccnc1CC1CCCN(Cc2ccnc3ccccc23)C1` (configuration not stated) it is -53.7%.
Next, `c1ccc(N2CCOC3(CCCN(c4ncccn4)C3)C2)nc1` (configuration not stated): -101%; `COc1cc(Cl)cc(CN2CCCC(N3CCOCC3)C2)c1OC` (configuration not stated): -126%; `CN1CCCCC1C(=O)N1CCN(c2ccccc2C#N)CC1` (configuration not stated): 11.5%.
Regarding `COc1ccc2c(c1)CC(C1CCOCC1)N(C(=O)c1cnccn1)C2` (configuration not stated), the INHIBITION is -108%.
On to `Cc1cccc(C)c1Oc1ncccc1CNC(=O)C1COC(=O)N1` (configuration not stated), for which the INHIBITION is -180%.
The figure for `COc1ccc(C[C@H]2CN(c3nnc(C)s3)CC[C@H]2OC)cc1` is -2.98%; for `Cc1ccccc1C(=O)Nc1ccc(OC2CCN(C)CC2)cc1` it is -41.5%.
On to `CN(C)c1nccc(C2CN(c3ccccc3)CCO2)n1` (configuration not stated), for which the INHIBITION was -40.1%.
Next, `CN(C)CC1CSCCCN1S(=O)(=O)Cc1cccc(F)c1` (configuration not stated): 58.6%.
As for `CC(C)c1nn(C)c(Cl)c1CNCc1cccnc1N(C)C`, the INHIBITION is on record as -8.45%.
The figure for `CN(C)C(=O)N1CC2(CCNCC2)c2cc(F)ccc21` is -81.2%; for `CC(C)N1CCCC(Cc2cncc(Br)c2)CC1` (configuration not stated) it is -20.1%; for `O=S(=O)(NCc1ccccc1)N1CCCN(c2ccncc2)CC1` it is -0.943%.
For the compound `CC(O)CN1CCN(C(=O)c2cc3ccccc3n2C)CC1` (configuration not stated), the INHIBITION is given as -75.1%.
Take `CCN(Cc1ccccc1)C(=O)CCN1C[C@@H](C(=O)O)[C@H](C2CC2)C1`: the INHIBITION is -49.1%.
For the compound `O=S(=O)(NCCCN1CCCC1)c1cc(F)cc(F)c1`, the INHIBITION was determined as 67.4%.
Next, `N#Cc1cc(Cl)ccc1N1CCN(C(=O)C2CCC2)CC1`: -75.4%; `CC[C@H]1CN(C(=O)c2ccc(-n3cnnc3)nc2)CC[C@@]1(C)O`: -129%.
Next, `Cc1cc(NCCN2CCNC2=O)nc2cc3c(cc12)CCC3`: -14.4%.
Regarding `COc1ccccc1CC1CCCN(CC(=O)NC2CC2)C1` (configuration not stated), the INHIBITION was 16.1%.
The figure for `Cc1cccc(-c2nccnc2C2CCCN(C)C2)c1` (configuration not stated) is -10.8%; for `COCCNC(=O)[C@H]1CN(c2nnc(C)s2)C[C@H]2OCC[C@@H]12` it is -167%; for `Cc1nc(Cc2ccccc2)nc2sc(C(=O)O)c(C)c12` it is -62.8%.
Take `Cc1cnn(CCNCc2csc(-c3ccco3)n2)c1`: the INHIBITION is on record as 54.9%.
Next, `O=C(c1ccc(=O)[nH]n1)N1CCCC1C1CCCC1` (configuration not stated): -148%.
Regarding `Cc1cc2c(N3CCC(N(C)Cc4nccs4)CC3)ncnc2s1`, the INHIBITION is listed as -19.4%.
In the case of `CN(C[C@@H]1CCC[C@@H]2CN(c3ncccn3)C[C@@H]21)C1CC1`, the INHIBITION was determined as 17.5%.
The figure for `CCOC(=O)N1CCN(c2nc(CCN)nc3sc(C)c(C)c23)CC1` is 66.1%.
On to `O=C(c1cscn1)N1CCC2(CCN(S(=O)(=O)c3ccccc3)C2)C1` (configuration not stated), for which the INHIBITION is listed as -20.8%.
Next, `CNS(=O)(=O)c1cccc(C(C)NCc2cccc(C)c2C)c1` (configuration not stated): 69.7%; `COC(=O)c1ncccc1N1CCN(C(=O)CN2CCOCC2)CC1`: -131%; `CCN(CC)Cc1ccc(C(=O)NC2CCc3cc(F)ccc32)o1` (configuration not stated): 16.3%.
Next, `CN(C)C(=O)N1CC2(CCNCC2)c2cc(Cl)ccc21`: 25.5%.
Next, `O=C(Cc1ccon1)N1CCN(c2ccc(F)cc2Cl)CC1`: -28.3%.
As to `O=C1[C@@H]2CC[C@@H](CN(c3ncnc4ccsc34)C2)N1CC1CC1`, the INHIBITION is on record as -85.4%.
Consider `Cc1ccnn1CCC(=O)N1CCC(c2cnccn2)CC1`, for which the INHIBITION was -164%.
Consider `O=C(CCc1ccc(-n2cnnn2)cc1)Nc1ccncc1`, for which the INHIBITION was -12.1%.
For the compound `COc1ccc(-c2nc(CCNC(=O)NC3CCC(O)CC3)co2)cc1` (configuration not stated), the INHIBITION is given as -13.7%.
The figure for `Cc1c(C)n(Cc2ccncc2)c2nc3c(c(N)c12)CCCCCC3` is 28.3%.
The figure for `CN(C)Cc1nnc(C2CCCN(c3nccc4ccccc34)C2)n1C` (configuration not stated) is -10.1%; for `CC(C)Cc1cc(CN2C[C@@H]3CC[C@H]2CN(Cc2cscn2)C3)n[nH]1` it is 66.6%.
The figure for `Nc1nnnn1NCc1ccccc1C(F)(F)F` is -13.1%.
As to `Cc1nn(C)c(N2CCOCC2)c1CNCc1ccc(Cl)s1`, the INHIBITION came to 53%.
Take `CCNC(=O)COc1cc(CC)c2c(C)nn(-c3ccc(C)cc3)c2n1`: the INHIBITION is listed as -21.1%.
The figure for `CCc1nc(CCNC(=O)Nc2ccc(C(=O)NC)cc2)cs1` is -114%.
Regarding `Oc1cc(-c2ccsc2)nc(C2CCN(Cc3cccnc3)CC2)n1`, the INHIBITION was -96.9%.
With `Cc1ccc(CN2CCOCC3(CCN(Cc4cccs4)C3)C2)o1` (configuration not stated), the INHIBITION is 41.9%.
Next, `CC(C1CCN(Cc2ccc(OC(F)F)cc2)CC1)N1CCOCC1` (configuration not stated): -26.3%; `COc1cc(C)sc1C(=O)NCCC(=O)N(C)c1ccccc1`: 33.9%; `Cc1ccc(CCC(=O)N2CCC(Nc3cccnn3)CC2)cc1`: -69.1%.
As for `CC(C)(C)OC(=O)NC1CCCN(Cc2cccc(O)c2)C1` (configuration not stated), the INHIBITION was determined as 51.7%.
Next, `CC(C)Oc1ccc(CNC(=O)CC(F)(F)F)cc1F`: -29.4%; `COc1cccc(CNC2CCSC2)c1OC` (configuration not stated): -18.4%.
Turning to `Cc1cc(-c2nccs2)nc(C2CCN(Cc3cccs3)CC2)n1`, the INHIBITION was 16.1%.
The figure for `OCCNc1nccc(-c2c[nH]nc2-c2ccncc2)n1` is -56.1%.
In the case of `Fc1cccc(N2CCCC3(CN(Cc4nccs4)CCO3)C2)c1` (configuration not stated), the INHIBITION is on record as 0.276%.
With `CN(Cc1ccoc1)C(=O)Cn1ncc(N(C)C)cc1=O`, the INHIBITION was -36.7%.
As to `O=C(NC1CCCC1)c1nc(COc2ccc3c(c2)OCO3)no1`, the INHIBITION was -118%.
The figure for `Cc1ccc(C)n1-c1c(C(=O)NCC(C)N(C)C)cnn1C` (configuration not stated) is -93.5%; for `O=C(N[C@@H]1CNCCC[C@H]1O)c1ccc(OCc2ccccc2)cc1` it is 63.2%; for `Cn1c(CN2CC[C@](C)(O)C(C)(C)C2)cc2ccccc21` it is -28.6%.
Take `NC(=O)CN1CCCC(c2nccnc2Oc2cccc(F)c2)C1` (configuration not stated): the INHIBITION was -47.7%.
As for `COc1ccc(-c2cccc(-c3ccn(CCCN(C)C)n3)c2)nn1`, the INHIBITION was -18.6%.
The figure for `Cn1cc(CN2CCCCC2c2ccc(-c3cnn(C)c3)nc2)cn1` (configuration not stated) is -15.7%; for `CC(C)NC(=O)C1CN(C(=O)N(C)C)CC12CCOCC2` (configuration not stated) it is -145%.
Regarding `CC(C)Nc1nc(-c2ccccc2)nc2c1CCN(C(=O)C1CC1)CC2`, the INHIBITION is listed as 27.8%.
Turning to `Cc1cccc(CN2CCCC3(Cc4ccccc4CNC3=O)C2)n1` (configuration not stated), the INHIBITION was -31.3%.
As to `Cc1cc2nc(C(C)C)cc(NC(C)c3nncn3C3CCCC3)n2n1` (configuration not stated), the INHIBITION is -49.8%.
With `CNCC(=O)N1CCCC1c1cncc(Oc2ccc(F)cc2)n1` (configuration not stated), the INHIBITION was determined as 69.8%.
The figure for `Cc1ccc2nc(C3CCCN3Cc3scnc3C)[nH]c2c1` (configuration not stated) is -84.1%; for `CCO[C@H]1CC[C@H]2[C@H]1OCCN2C(=O)c1nn(C)c2ccccc12` it is -77.6%; for `Cc1noc(C)c1CN1CC[C@H]2OCC[C@@H](C(=O)NCC3CC3)[C@H]2C1` it is -48.5%.
As for `CN(C)c1ncc(I)c(C2CCCCN2S(C)(=O)=O)n1` (configuration not stated), the INHIBITION was -17.7%.
The figure for `COCC1c2nnn(C)c2CCN1C(=O)COc1ccccc1OC` (configuration not stated) is -85.8%.
As to `CN(C)CCOCC1CN(Cc2ccsc2)Cc2ccnn2C1` (configuration not stated), the INHIBITION is 38.6%.
As for `N[C@@H]1CCCN(C(=O)Cc2c[nH]c3ccccc23)[C@H]1c1ccccc1F`, the INHIBITION came to 65.8%.
With `Cn1cc([C@@H]2CN(S(C)(=O)=O)C[C@H]2N)c2ccncc21`, the INHIBITION was 16.8%.
The figure for `NC(=O)N1CCC2(CC1)CN(c1ccsc1)C(=O)CO2` is -60.1%; for `COc1nccnc1-c1cc(NC2CCCC2)nc2[nH]ccc12` it is 18.8%.
The figure for `CN1CCN(C(=O)c2nc3c(o2)CN(C(=O)c2cccnc2)C3)CC1` is -0.0268%.
Next, `c1cnc(N2CCC3(CC2)CC(NCC2CC2)c2ccccc23)nc1` (configuration not stated): 54.2%; `CN(Cc1ccco1)C1CCC12CCN(C(=O)N1CCCC1)CC2` (configuration not stated): -76%.
As to `CC(=O)N1CCCN(Cc2ccon2)c2ccccc21`, the INHIBITION is recorded as -22.6%.
Next, `CN(C)C(CNCc1nc(-c2ccsc2)no1)c1ccsc1` (configuration not stated): 55.4%; `Cc1ccc(C(=O)NCc2cc(F)ccc2N2CCCN(C)CC2)o1`: 34.9%; `CCOc1nnc(CN2CCN(CCOC)C(C)C2)s1` (configuration not stated): 1.7%.
In the case of `N#CCCN(C(=O)CN1CCCC1Cc1ccccc1)c1ccccc1` (configuration not stated), the INHIBITION is 22.1%.
In the case of `O=C(NCCn1cccc1)C(c1ccccc1)N1CCCC1` (configuration not stated), the INHIBITION was determined as 54.4%.
